# In all, about 39,000 compounds went through this assay and about 3,300 (8.5%) were called active. What follows is part of a selection rich in actives, with near analogues and random picks from the rest.
# System: HepG2
# Assay: cytotoxicity call (relative viability < 0.9)
# Conditions: 10 µM
row,SMILES,cytotoxicity call
1,CC(C)(C)[S@@](=O)N1Cc2cc(C(=O)N3CCCCC3)nc(-c3cccc(-c4cccc(C#N)c4)c3)c2[C@H]1CCO,inactive
2,C[C@@H]1CN([C@@H](C)CO)C(=O)c2cc(/C=C/c3ccccc3)cnc2O[C@H]1CN(C)C(=O)CN1CCOCC1,inactive
3,Cc1ccc(S(=O)(=O)N(C)C[C@H]2OCCCC[C@H](C)Oc3ccc(NC(=O)C4CCCCC4)cc3C(=O)N([C@H](C)CO)C[C@H]2C)cc1,inactive
4,COc1ccc(NC(=O)N(C)C[C@@H]2OCc3ccccc3-c3c(n(C)c4ccccc34)C(=O)N([C@H](C)CO)C[C@@H]2C)c(OC)c1,inactive
5,CN(C)CCC(c1ccccc1)c1ccccn1.O=C(O)C=CC(=O)O (centres undefined),inactive
6,C[C@H](CO)N1C[C@H](C)[C@@H](CN(C)C(=O)Cc2ccccc2)OCCCC[C@H](C)Oc2ccc(NC(=O)Nc3ccc(F)cc3)cc2C1=O,inactive
7,Cc1ccc(S(=O)(=O)N(C)C[C@H]2Oc3cc(C#Cc4ccncc4)ccc3S(=O)(=O)N([C@H](C)CO)C[C@H]2C)cc1,active
8,C[C@@H]1CN([C@@H](C)CO)C(=O)Cc2cc(NC(=O)Nc3cccc4ccccc34)ccc2O[C@@H]1CN(C)S(=O)(=O)c1ccc(F)cc1,inactive
9,COCCNC(=O)C[C@H]1CC[C@@H]2[C@H](COC[C@@H](O)CN2C(=O)Nc2ccccc2OC)O1,inactive
10,CC(=O)OCCn1c(=O)[nH]c(=O)c2nsnc21,inactive
11,NCC[S@@](=O)c1c(-c2ccc(F)cc2)[nH]c2ccccc12,inactive
12,CN(C)C(=O)c1ccc(-c2cccc(-c3nc(C(=O)NC4CCC4)cc4c3[C@@H](CCO)N([S@](=O)C(C)(C)C)C4)c2)cc1,inactive
13,C[C@@H]1CCCCO[C@H](CN(C)C(=O)Nc2cccc3ccccc23)[C@@H](C)CN([C@@H](C)CO)C(=O)c2cc(NS(C)(=O)=O)ccc2O1,inactive
14,C[C@@H]1CN([C@@H](C)CO)S(=O)(=O)c2ccc(-c3cccc(F)c3)cc2O[C@@H]1CN(C)S(C)(=O)=O,inactive
15,CC1(C)C=Cc2c(c3c(c4c(=O)c(-c5ccc(O)cc5)coc24)OC(C)(C)CC3)O1,inactive
16,O=C(C[C@@H]1C[C@@H]2c3cc(NC(=O)c4ccc5c(c4)OCO5)ccc3O[C@@H]2[C@H](CO)O1)NCCN1CCCCC1,inactive
17,O=S(=O)(NCCCN(CCCc1ccccc1)CCCc1ccccc1)c1cccc2cnccc12,inactive

# Reference: the antibiotic and cytotoxicity screens of Wong et al. (2023)
